Usually AC50 stands for the midpoint of the concentration-response curve, whichever way the signal moves.

The campaign covered roughly 16,000 compounds. About 4,000 (25%) were called active. Roughly 26% stayed inconclusive and do not appear here. These entries were drawn from the full list. Values without a mark were called inactive. Calls follow the shape of the dose curve; as a rule, active = well fitted curve in the direction sought with a large enough effect; inconclusive = small, poorly fitted or top-dose-only effect, or effect the other way; inactive = no such curve, though single readings can be large or run the other way.
% is scaled to controls: 0 for no effect and ±100 for the full control effect.

Cytochrome P450 2C9 (Homo sapiens), sequence (P11712 whole entry, looked up): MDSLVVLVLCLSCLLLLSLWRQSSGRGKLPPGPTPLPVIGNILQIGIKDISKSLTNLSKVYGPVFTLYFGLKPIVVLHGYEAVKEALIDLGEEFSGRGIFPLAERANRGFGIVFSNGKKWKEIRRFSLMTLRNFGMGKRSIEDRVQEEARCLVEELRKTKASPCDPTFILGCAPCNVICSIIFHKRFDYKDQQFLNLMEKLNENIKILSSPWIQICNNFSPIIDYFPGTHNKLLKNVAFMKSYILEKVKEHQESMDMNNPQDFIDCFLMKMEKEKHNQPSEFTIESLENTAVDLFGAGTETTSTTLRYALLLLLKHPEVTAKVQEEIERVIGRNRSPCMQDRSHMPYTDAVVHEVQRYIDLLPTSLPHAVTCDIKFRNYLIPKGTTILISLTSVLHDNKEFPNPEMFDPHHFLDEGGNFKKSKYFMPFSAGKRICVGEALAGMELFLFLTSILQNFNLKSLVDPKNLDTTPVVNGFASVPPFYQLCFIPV

The test concerns the target Cytochrome P450 2C9 (Homo sapiens) (UniProt P11712). As to the kind of experiment: Cytochrome panel assay with activity outcomes. The conditions noted are these: recombinant CYP, pro-luciferin dealkylation, luminescence, p450-cyp2c9; series mostly up to 57.1 µM; activity, negative = inhibition: at the top concentration.
Turning to `CCCCC#Cc1nc(NC)c2ncn([C@@H]3O[C@@H](CO)[C@H](O)[C@H]3O)c2n1`, the concentration at half-maximal activity (AC50) was 0.631 µM (active).

On to `c1cncc(-c2cncnc2NC2CCNCC2)c1`, for which the activity, negative = inhibition was 17.3% [at 2.29 µM].

As for `Fc1ccc2c(c1)C(c1ccncc1)=NNC(c1ccc(Cl)cc1)=N2`, the AC50 is 0.282 µM (active).

Consider `CCOC(=O)CNS(=O)(=O)c1cc(-c2nn(C)c(=O)c3ccccc23)ccc1C`, for which the AC50 is 0.316 µM (active).

In the case of `COc1cccc(-c2nccc(NCc3cccs3)n2)c1`, the activity, negative = inhibition is -26.6% [at 2.29 µM].

In the case of `CCOc1[nH]n(-c2ccccc2)c(=O)c1C=Nc1ccc(Cl)cc1`, the “activity, negative = inhibition” value is -81.7%.

In the case of `Cc1cccc(CNc2nc(-c3cccnc3)nc3ccccc23)c1`, the activity, negative = inhibition was -13% [at 2.29 µM].

In the case of `CC(C)(C)c1ccc(O)c(CN(Cc2cc(C(C)(C)C)ccc2O)C2CCCCC2)c1`, the activity, negative = inhibition is -4.75% [at 11.4 µM].

On to `CCOC(=O)N1CCC(NC(=O)C2CCN(S(=O)(=O)N3CCCC3)CC2)CC1`, for which the “activity, negative = inhibition” value was 2.87%.

On to `O=C(Cn1cnc([N+](=O)[O-])c1)NCc1ccc(F)cc1`, for which the “activity, negative = inhibition” value was -25.7%.

With `CN(Cc1ccco1)c1nc(-c2ccoc2)nc2ccccc12`, the activity, negative = inhibition was -3.83% [at 2.29 µM].

In the case of `Cc1nc2c(C(=O)NCc3ccc4c(c3)OCO4)c[nH]n2c(=O)c1Cc1ccccc1F`, the AC50 is 0.501 µM (active).

Take `NC[C@@H]1O[C@H](c2ccccc2)Cc2c1ccc(O)c2O`: the AC50 was 6.31 µM (active).

Consider `CN(C)/C=C/C(=O)c1ccc(Cl)cc1`, for which the “activity, negative = inhibition” value was -21.1%.

Regarding `C/C(=N\Nc1ccc([N+](=O)[O-])cc1)c1cccc(N)c1`, the AC50 is 5.62 µM (active).

With `COc1ccc(Nc2nnc(-c3ccc(N4CCOCC4)c([N+](=O)[O-])c3)c3ccccc23)cc1`, the AC50 is 3.16 µM (active).

Consider `Cc1cnc(CNc2ccnc(-c3ccccc3C)n2)cn1`, for which the activity, negative = inhibition is 11.5% [at 2.29 µM].

Turning to `CC(C)C(NC(=O)C1CCCCC1)C(=O)NC1CCN(Cc2ccccc2)CC1` (configuration not stated), the “activity, negative = inhibition” value was 7.86%.

For `Cc1ccc(OCCOCCn2ccnc2)c(Br)c1`, the AC50 was 0.501 µM (active).

With `O=C(c1ccccc1)c1c[nH]c(C(=O)NCc2cccnc2)c1`, the AC50 was 11.2 µM (active).

Regarding `CN1CCN2c3ncccc3Cc3ccccc3C2C1` (configuration not stated), the half-maximal activity concentration (AC50) was 0.0501 µM (active).

On to `FC(F)(F)c1ccccc1-n1ccnc1`, for which the “activity, negative = inhibition” value is -3.84%.

As for `COc1ccc2ccccc2c1/C=C\C(=O)c1ccccc1`, the AC50 is 1.26 µM (active).

For `CCC(=O)OCN1C(=O)C=CC1=O`, the “activity, negative = inhibition” value was 22.6% [at 11.4 µM].

Consider `COc1ccc(C2C(C(=O)N3CCN(C)CC3)c3ccccc3C(=O)N2C2CCCCC2)cc1` (configuration not stated), for which the “activity, negative = inhibition” value is -14%.

On to `O=C(O)c1cccnc1SCC(=O)N1CCCCCC1`, for which the “activity, negative = inhibition” value was -1.58%.

In the case of `FC(F)(F)c1ccccc1-c1cc(NCc2ccccc2)ncn1`, the “activity, negative = inhibition” value is 1.84% [at 2.29 µM].

For the compound `CS(=O)(=O)N1CCC[C@@]2(CCN(C(c3ccccc3)c3ccccc3)C2)C1`, the “activity, negative = inhibition” value is -11.3%.

With `C=CC(=O)NC(NC(=O)C=C)c1ccc(Br)cc1`, the “activity, negative = inhibition” value is 18.3%.

As for `CC[C@H](C)C(=O)O[C@H]1CCC=C2C=C[C@H](C)[C@H](CC[C@@H]3C[C@H](O)CC(=O)O3)[C@H]21`, the “activity, negative = inhibition” value is -8.33%.

As to `Cc1nc2cnc(N3CCN(C)CC3)nc2n(Cc2cccs2)c1=O`, the “activity, negative = inhibition” value was 10.7%.

As for `COc1ccc(CNc2ncncc2-c2ccc(N(C)C)cc2)c(OC)c1`, the activity, negative = inhibition is -16.8% [at 2.29 µM].

In the case of `Cc1cc(C)c2cc(C#N)c(NCCOC(=O)c3ccccc3C)nc2c1`, the AC50 was 2.51 µM (active).

Consider `c1cncc(-c2ccc3ncnc(NCCN4CCOCC4)c3c2)c1`, for which the “activity, negative = inhibition” value is 23.6% [at 2.29 µM].

As to `Cc1[nH]n(C(C)(C)C)c(=O)c1Sc1ccccc1`, the AC50 was 7.08 µM (active).

Take `O=S(=O)(/N=C(/Nc1ccc(F)cc1F)c1ccc(Cl)cc1)c1ccccc1`: the “activity, negative = inhibition” value was -6.77%.

For `Cc1c(NC(=O)C23CC4CC(CC(C)(C4)C2)C3)c(=O)n(-c2ccccc2)n1C`, the “activity, negative = inhibition” value was -19.7%.

`O=C(O)c1ccc(OCc2ccccc2)c(Cl)c1`: the “activity, negative = inhibition” value is -17.5% [at 11.4 µM].

On to `C=CCSc1nc(Oc2ccccc2)c2sccc2n1`, for which the AC50 is 8.91 µM (active).

For the compound `CCCCCC(=O)O[C@H](CC(=O)O)C[N+](C)(C)C`, the “activity, negative = inhibition” value was -7.97%.

Take `O=C(CN(Cc1ccccc1Cl)C(=O)c1ccc(CN2CCOCC2)o1)NCC1CCCO1` (configuration not stated): the “activity, negative = inhibition” value is -3.33%.

As for `c1ccc(CNc2ncncc2-c2cccnc2)cc1`, the activity, negative = inhibition was -3.05% [at 2.29 µM].

For the compound `C1CCc2nnnn2CC1`, the activity, negative = inhibition was -7.69% [at 25.6 µM].

For the compound `Cc1ccc(Cl)cc1N1CCN(S(=O)(=O)c2ccc3c(c2)OCCO3)CC1`, the AC50 is 2.82 µM (active).

With `Cc1ccc(C(C(=O)NCc2ccco2)N(C(=O)CNC(=O)c2cccs2)c2ccc(C)cc2)cc1` (configuration not stated), the “activity, negative = inhibition” value was -21.2%.

In the case of `CCN(CC)CCCN(Cc1cc2ccc(C)c(C)c2[nH]c1=O)C(=O)NC1CCCCC1`, the “activity, negative = inhibition” value was 15.3%.

Regarding `COc1ccc(N2CCN(C(=S)Nc3cc(C)ccc3C)CC2)cc1`, the “activity, negative = inhibition” value was -18%.

These data come from PubChem BioAssay AID1851 (National Center for Advancing Translational Sciences (NCATS), 2009).
